Some test systems named below: OVCAR-8 ovarian; OVCAR-5 ovarian; OVCAR-4 ovarian; SK-OV-3 ovarian; IGROV1 ovarian; OVCAR-3 ovarian; NCI/ADR-RES ovarian; T-47D breast; BT-549 breast; MDA-MB-435 melanoma; SW-620 colon; MCF7 breast; HCT-116 colon; HCC-2998 colon; KM12 colon; HS 578T breast.
Holding throughout (test): NCI-60 one-dose screen, 48 h (100 = growth as untreated, 0 = no growth, -100 = all killed)
What all share (settings): 10 µM unless noted

About 83,000 compounds went through this panel and 20% of them were active in at least one assay; those are over-represented in the sample as a whole.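 Testing used 96-well plates and a 48-hour single-concentration exposure. Example: -40 means 40% of the starting cells died.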 Unmarked numbers belong to inactive results. Active and inactive are the calls of the source. How the source made its calls: active means growth percent below 10; inactive means the rest.

In PubChem BioAssay (NCI) one finds growth data, which are given here for nine compounds.

Turning to `CC(=O)Oc1ccc(C23c4ccccc4C2(OC(C)=O)c2cc(OC(C)=O)ccc23)cc1` (stereo unspecified), the growth with OVCAR-8 ovarian is 49.6%; in the assay on OVCAR-5 ovarian, 86%; in the assay with OVCAR-4 ovarian, 92.3%; in the assay on SK-OV-3 ovarian it was 110%; in the assay on IGROV1 ovarian, 91.9%; in the assay on OVCAR-3 ovarian it was 78.2%. The growth in the assay with NCI/ADR-RES ovarian is 39.3%; with T-47D breast it was 38.9%; in the assay on BT-549 breast, 106%; with MDA-MB-435 melanoma, 97.9%; in the assay with SW-620 colon it was 80.3%; in the assay with MCF7 breast it was 49.5%. Further, the growth with HCT-116 colon was 61.6%; in the assay with HCC-2998 colon, 59.2%; in the assay on KM12 colon, 46.2%.
Take `Nc1nc(N)c([N+](=O)[O-])c(=O)[nH]1`: the growth in the assay on OVCAR-8 ovarian was 106%; in the assay with OVCAR-5 ovarian, 100%; with OVCAR-4 ovarian, 114%; with SK-OV-3 ovarian, 100%; in the assay with IGROV1 ovarian, 110%; in the assay with OVCAR-3 ovarian, 108%. Besides, the growth in the assay on HS 578T breast was 100%; in the assay on NCI/ADR-RES ovarian, 101%; in the assay on T-47D breast it was 92.2%; in the assay on BT-549 breast, 114%; in the assay with MDA-MB-435 melanoma it was 104%; with SW-620 colon, 97.4%. Also, the growth with MCF7 breast is 88.6%; in the assay with HCC-2998 colon it was 103%; in the assay with KM12 colon, 111%.
Regarding `CCOc1cc(C(C)(C)C)ccc1C1=N[C@H](c2ccc(Cl)cc2)[C@H](c2ccc(Cl)cc2)N1C(=O)N1CCN(CC#Cc2cccc3c2CN([C@@H]2CCC(=O)NC2=O)C3=O)CC1`, the growth is 17.2% with OVCAR-8 ovarian; 76% in the assay with OVCAR-5 ovarian; 26.5% in the assay on OVCAR-4 ovarian; 62.4% with SK-OV-3 ovarian; 8.46% (active) with IGROV1 ovarian; 41.1% in the assay on OVCAR-3 ovarian. In addition, the growth in the assay on HS 578T breast is 16.9%; in the assay on NCI/ADR-RES ovarian it was 25.9%; with T-47D breast it was 13.3%; with BT-549 breast it was 22.9%; in the assay on MDA-MB-435 melanoma, 33.6%; in the assay with SW-620 colon it was 26.9%. Moreover, the growth in the assay on MCF7 breast is 8.49% (active); in the assay on HCC-2998 colon, 25.3%; in the assay with KM12 colon, 26.3%.
For `CC(C)(C)c1ccc(S(=O)(=O)O)s1`, the growth in the assay on OVCAR-8 ovarian was 108%; in the assay on OVCAR-5 ovarian it was 96.3%; in the assay on OVCAR-4 ovarian, 96.6%; in the assay on SK-OV-3 ovarian, 101%; with IGROV1 ovarian, -12.6% (active); with OVCAR-3 ovarian, 115%. For the same compound, the growth with HS 578T breast is 88.8%; in the assay with NCI/ADR-RES ovarian, 106%; in the assay with T-47D breast it was 97.9%; in the assay on MDA-MB-435 melanoma it was 102%; with SW-620 colon, 108%; in the assay on MCF7 breast, 98%. Besides, the growth in the assay on HCT-116 colon was 107%; with HCC-2998 colon it was 112%; with KM12 colon it was 112%.
Consider `CCCCCCC(C)(O)c1ccccc1` (stereo unspecified), for which the growth in the assay on OVCAR-8 ovarian was 115%; in the assay with OVCAR-5 ovarian, 98.5%; in the assay on OVCAR-4 ovarian it was 110%; in the assay with SK-OV-3 ovarian it was 103%; in the assay on IGROV1 ovarian, 122%; with OVCAR-3 ovarian it was 117%. The growth in the assay on HS 578T breast was 117%; in the assay on NCI/ADR-RES ovarian, 101%; with T-47D breast it was 101%; with MDA-MB-435 melanoma it was 106%; with SW-620 colon, 107%; with MCF7 breast, 97.4%. Also, the growth in the assay with HCT-116 colon was 109%; in the assay with HCC-2998 colon it was 102%; with KM12 colon, 107%.
For `COc1cc(/C=C2\COc3ccc(O)cc3C2=O)cc(OC)c1`, the growth with OVCAR-8 ovarian was 40.4%; in the assay on OVCAR-5 ovarian, 73.7%; with OVCAR-4 ovarian, 93.4%; with SK-OV-3 ovarian it was 91.7%; in the assay with IGROV1 ovarian it was 73.2%; with OVCAR-3 ovarian it was 37.1%. Also, the growth is 77.4% in the assay with HS 578T breast; 65.8% in the assay with NCI/ADR-RES ovarian; 60.3% in the assay on T-47D breast; 66.1% in the assay on BT-549 breast; 20.1% in the assay on MDA-MB-435 melanoma; 2.07% (active) in the assay on SW-620 colon. Also, the growth in the assay on MCF7 breast was 8.22% (active); with HCC-2998 colon, 109%; in the assay on KM12 colon it was 17.4%.
On to `COc1c(O)cc2oc3cc(O)c(CC=C(C)C)c(O)c3c(=O)c2c1C/C=C(\C)CCC=C(C)C`, for which the growth in the assay with OVCAR-8 ovarian is 24.4%; with OVCAR-5 ovarian, 84.7%; in the assay with OVCAR-4 ovarian, 72.6%; in the assay on SK-OV-3 ovarian, 100%; with IGROV1 ovarian, 81.4%; in the assay on OVCAR-3 ovarian, 62%. In addition, the growth with NCI/ADR-RES ovarian was -39% (active); in the assay with T-47D breast, 77.1%; in the assay on BT-549 breast, 99.3%; with MDA-MB-435 melanoma, 78.4%; in the assay on SW-620 colon, 41.5%; in the assay with MCF7 breast it was 21.9%. Moreover, the figures for the growth in the assay with HCT-116 colon, in the assay on HCC-2998 colon and in the assay with KM12 colon were -29.6% (active), -0.115% (active) and 25%, respectively.
For the compound `O=C(/C=C/c1cc2ccccc2[nH]c1=O)c1ccc(Cl)cc1`, the growth with OVCAR-8 ovarian was 23.1%; in the assay with OVCAR-5 ovarian, 55.9%; with OVCAR-4 ovarian it was 43.8%; in the assay with SK-OV-3 ovarian, 58%; in the assay with IGROV1 ovarian, 26.4%; with OVCAR-3 ovarian it was -10.1% (active). Besides, the growth was 54% in the assay with HS 578T breast; -6.67% (active) with NCI/ADR-RES ovarian; 34% in the assay with T-47D breast; 29.4% with BT-549 breast; 8.38% (active) with MDA-MB-435 melanoma; -19.9% (active) with SW-620 colon. For the same compound, the growth in the assay with MCF7 breast was 15.2%; in the assay with HCT-116 colon, 2.8% (active); in the assay on HCC-2998 colon, 10.2%; in the assay on KM12 colon, -1.06% (active).
Regarding `COc1cccc(CCC2C(=O)CCCC2=O)c1`, the growth with OVCAR-8 ovarian is 116%; in the assay with OVCAR-5 ovarian, 103%; with OVCAR-4 ovarian, 124%; in the assay on SK-OV-3 ovarian, 102%; with IGROV1 ovarian, 111%; with OVCAR-3 ovarian, 99.9%. Further, the growth with NCI/ADR-RES ovarian is 110%; in the assay on T-47D breast it was 97.4%; with BT-549 breast, 109%; with MDA-MB-435 melanoma it was 119%; with SW-620 colon it was 112%; in the assay with MCF7 breast it was 108%. For the same compound, the figures for the growth with HCT-116 colon, with HCC-2998 colon and in the assay on KM12 colon were 114%, 115% and 106%, respectively.
